{
  "source": "the supplement of paper PMC10338343",
  "note": "± gives the standard deviation.",
  "data": [
    {"system": "MILI (PIWIL2) piRISC loaded with piRNA #1 (26 nt)", "test": "pre-steady-state target cleavage rate (min^-1); guide: piRNA #1 5'p-UGAGGUAGUAGGUUGUAUAGUAUCCA; MIWI and MILI are mouse PIWI proteins and EfPiwi is from a freshwater sponge; tags in brackets are library labels; higher = faster piRNA-guided slicing of the target", "settings": "auxiliary factor: 500 nM mouse GTSF1", "method_in_brief": "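Cleave-'n-Seq used a transcribed, DNA-blocked target RNA library at 0.1 nM and active affinity-purified piRISC with one synthetic guide at 1 nM, with or without 500 nM GTSF1 partner protein, in HEPES–potassium acetate buffer at 33 °C for 0–8 or 0–960 min. Uncleaved targets were sequenced and normalised to depth and to weakly complementary targets, and three trials were pooled with k3 capped at 0.0001 min^-1. The pre-steady-state cleavage rate was estimated by a burst-and-steady-state fit.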", "values": [
      {"sequence": "GGAGACCAUUCUAUACAACGUACUACCUCA", "pre-steady-state target cleavage rate": "0.0141 ± 0.0029"},
      {"sequence": "GGAGUGGCAUACUAUACAACCUACUACCUCA", "pre-steady-state target cleavage rate": "0.204 ± 0.015"},
      {"sequence": "GGAGUGGAUAGUAUACAACCUAGUACCUCA", "pre-steady-state target cleavage rate": "0.0556 ± 0.0099"},
      {"sequence": "GGAGACCUAAGUAAACAACCUACUACCUCA", "pre-steady-state target cleavage rate": "0.0128 ± 0.0033"},
      {"sequence": "GGAGACCAUACUAUUCAACCUACUUCCUCA", "pre-steady-state target cleavage rate": "0.1 ± 0.022"},
      {"sequence": "GGAGACCUAUGUAUACAACCUACAACCACA", "pre-steady-state target cleavage rate": "0.0115 ± 0.0032"},
      {"sequence": "GGAGUGGAUACUAUACAACCAACUACCUGA", "pre-steady-state target cleavage rate": "0.00303 ± 0.0022"},
      {"sequence": "GGAGUGGAUACUAUACAUCCUACUUCCUCA", "pre-steady-state target cleavage rate": "0.0127 ± 0.0032"},
      {"sequence": "GGAGAGGAUACUAUACUACCUACUACCUGA", "pre-steady-state target cleavage rate": "0.0973 ± 0.013"},
      {"sequence": "GGAGACCAUACUAUACAACCUUCUACCUGA", "pre-steady-state target cleavage rate": "0.00324 ± 0.0032"},
      {"sequence": "GGAGUGGAUUCUAUACAACCUACUACGUCA", "pre-steady-state target cleavage rate": "0.0598 ± 0.0076"},
      {"sequence": "GGAGACCAUUCUAUACAACCUUCUACCUCA", "pre-steady-state target cleavage rate": "0.0122 ± 0.0038"},
      {"sequence": "GGAGUGGAUACUAUACAACCUACUACGUCA", "pre-steady-state target cleavage rate": "0.0515 ± 0.0063"},
      {"sequence": "GGAGACCAUACUAUACAACCUACUAGCUGA", "pre-steady-state target cleavage rate": "0.0115 ± 0.0056"},
      {"sequence": "GGAGUGGAUACUAUACAACCUACUACUUCA", "pre-steady-state target cleavage rate": "0.103 ± 0.0082"},
      {"sequence": "GGAGACCUUACUAUACAACCUGCUACCUCA", "pre-steady-state target cleavage rate": "0.0466 ± 0.0081"},
      {"sequence": "GGAGACGAUACUAUACAACCUACUAACCUCA", "pre-steady-state target cleavage rate": "0.194 ± 0.02"},
      {"sequence": "GGAGUGGAUACUAACAACCUACUACCUCA", "pre-steady-state target cleavage rate": "0.183 ± 0.011"},
      {"sequence": "GGAGUGGAUACUAUACAUCCUACUACGUCA", "pre-steady-state target cleavage rate": "0.0364 ± 0.0082"},
      {"sequence": "GGAGAGGAUACUAUACAGCCUACUACCUCA", "pre-steady-state target cleavage rate": "0.132 ± 0.013"},
      {"sequence": "GGAGACCAUAGUAUACAACCUACUACCUGA", "pre-steady-state target cleavage rate": "0.0652 ± 0.012"},
      {"sequence": "GGAGUGGAUACUAUACAACCUACUACCAUCA", "pre-steady-state target cleavage rate": "0.0921 ± 0.013"},
      {"sequence": "GGAGACCUUAACUAUACAACCUACUACCUCA", "pre-steady-state target cleavage rate": "0.138 ± 0.01"},
      {"sequence": "GGAGACUAUACUAUACAACCUACUACCUCA", "pre-steady-state target cleavage rate": "0.171 ± 0.014"},
      {"sequence": "GGAGUGGAUACAAUACAUCCUACUACCUCA", "pre-steady-state target cleavage rate": "0.256 ± 0.016"},
      {"sequence": "GGAGACCUAACUAUACAACGUAGUACCUCA", "pre-steady-state target cleavage rate": "0.00851 ± 0.0056"},
      {"sequence": "GGAGACCAUACUAUAACAACCUACUACCUCA", "pre-steady-state target cleavage rate": "0.133 ± 0.012"},
      {"sequence": "GGAGACCAUACUAUACAACCUACCACCUCA", "pre-steady-state target cleavage rate": "0.0975 ± 0.015"},
      {"sequence": "GGAGUGGUUACUAUACAACCAACUACCUCA", "pre-steady-state target cleavage rate": "0.00796 ± 0.0019"},
      {"sequence": "GGAGUGGAUACUAUACAACCUACAUACCUCA", "pre-steady-state target cleavage rate": "0.109 ± 0.011"},
      {"sequence": "GGAGUGGAUACUAUACAACCAUACUACCUCA", "pre-steady-state target cleavage rate": "0.00751 ± 0.003"},
      {"sequence": "GGAGAGGAUACUAUACAAGCUACUACCUGA", "pre-steady-state target cleavage rate": "0.111 ± 0.015"},
      {"sequence": "GGAGACGAUACUAUACUACCUAGUACCUCA", "pre-steady-state target cleavage rate": "0.0742 ± 0.015"},
      {"sequence": "GGAGACCUAACUAUACAACCUACUCCCUCA", "pre-steady-state target cleavage rate": "0.0941 ± 0.022"},
      {"sequence": "GGAGUGGGAUACUAUACAACCUACUACCUCA", "pre-steady-state target cleavage rate": "0.204 ± 0.011"},
      {"sequence": "GGAGACGAUACUAUAAAACCUACUACCUCA", "pre-steady-state target cleavage rate": "0.184 ± 0.013"},
      {"sequence": "GGAGUGGAUACUAUAGAACGUACUACCUCA", "pre-steady-state target cleavage rate": "0.0156 ± 0.0021"},
      {"sequence": "GGAGUGGAUACUAUCACAACCUACUACCUCA", "pre-steady-state target cleavage rate": "0.199 ± 0.013"},
      {"sequence": "GGAGACCUAUGAACACAACCUACUACCUCA", "pre-steady-state target cleavage rate": "0.0162 ± 0.0041"},
      {"sequence": "GGAGACGAUACUAUACAACCUACUACCCA", "pre-steady-state target cleavage rate": "0.107 ± 0.024"}
    ]}
  ]
}
